The sequences below were run against PUM1 PUF domain R4-NPA (Homo sapiens, UniProt Q14671 828-1176, H972P;Q975A) (assay: yeast three-hybrid, YBZ-1, SC-Leu-His + 0.5 mM 3-AT, 4 days). Settings: tags: N-Gal4 AD-HA kept; label: inside an RPR1-promoter hybrid RNA with tandem MS2 sites; ssRNA.
Summary of the method: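 The interaction score is the logarithmic change in variant frequency from input to selection. It uses log2, with a pseudocount of 1 for absent variants, and frequencies came from PCR-amplified, Illumina-sequenced repeat regions. The libraries were Pumilio-1 PUF domains randomized at the three base-contacting residues per repeat, co-expressed with matching RNA elements in strain YBZ-1 (LexA–MS2 coat fusion, HIS3 reporter). Plating lasted four days on SC-Leu (input) or SC-Leu-His + 0.5 mM 3-AT (selection).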

PUM1 PUF domain R4-NPA, sequence (Q14671 828-1176 H972P/Q975A): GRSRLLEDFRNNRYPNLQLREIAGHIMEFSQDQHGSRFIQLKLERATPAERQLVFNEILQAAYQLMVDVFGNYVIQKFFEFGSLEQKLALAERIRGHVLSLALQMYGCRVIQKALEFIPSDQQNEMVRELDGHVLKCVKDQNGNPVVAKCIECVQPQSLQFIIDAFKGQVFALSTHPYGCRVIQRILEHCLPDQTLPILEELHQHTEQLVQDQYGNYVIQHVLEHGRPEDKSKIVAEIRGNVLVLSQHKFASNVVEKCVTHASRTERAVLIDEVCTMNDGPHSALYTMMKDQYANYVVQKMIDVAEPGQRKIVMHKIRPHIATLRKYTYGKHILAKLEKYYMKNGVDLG

Going from “GGCUAGAACUAGUGGAUCCCCCGGCGCCCGGCGGCUCGAGCCCGGGUAAGUGUACAUAGUCUGCAUGCCGCCGGGCGCCAUGCCUGCAGGUCGACUCUAGAAAACAUG” to “GGCUAGAACUAGUGGAUCCCCCGGCGCCCGGCGGCUCGAGCCCGGGUAAGUGUAAAUAGUCUGCAUGCCGCCGGGCGCCAUGCCUGCAGGUCGACUCUAGAAAACAUG”, the binding signal rises from 0.72 log2 enrichment (interaction score) to 1.59 log2 enrichment (interaction score).

“GGCUAGAACUAGUGGAUCCCCCGGCGCCCGGCGGCUCGAGCCCGGGUAAGUGUAUAUAGUCUGCAUGCCGCCGGGCGCCAUGCCUGCAGGUCGACUCUAGAAAACAUG” was tested, and the binding signal was 4 log2 enrichment (interaction score).

Reference: article PMC8384837, “Expanding the binding specificity for RNA recognition by a PUF domain”
